This is a sample that favours compounds with a hit; in the whole collection about 6.2% have one here.
Lassa entry inh: Lassa virus entry inhibition | hit rate 1.2% among 300,000 | AID 540256 | Potency, µM (titrated, usually from 37.9 µM), actives largely listed as inhibitors | Lassa virus pseudotype entry inhibition, cell reporter; calls by dose curve; tested in HEK293 cells; further: nearly all actives have a fitted effect of over 50% in size
HCMV antiviral: inhibitors of human cytomegalovirus. HFF cells, HCMV-luciferase reporter, 72 h; stronger effect = lower value. activity change, negative = inhibition, % at 57.5 µM. hit rate 4.5% among 410,000. AID 1259415; in the data active means activity change below about -60%; inconclusive means no clear call, values can overlap the other calls; inactive means above about -39%
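Cell-based, HFFs, 1000 cells/well, 16 h 37C; cpds in DMSO + HCMV-luc, MOI 1 PFU/cell; 72 h 37C; OneGlo luminescence after 5 min RT; norm. to buffer vs Salinomycin 10uM.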
Marburg entry inh: Marburg virus entry inhibition; hit rate 1.8% among 300,000; Marburg virus pseudotyped entry inhibition, cell reporter; Potency, µM (highest dose often 37.8 µM), most hits filed as inhibitors; calls by dose curve; tested in HEK293 cells
FMDV antiviral: blocks foot and mouth disease virus | FMDV antiviral cell-based qHTS | Potency, µM (doses to about 57.9 µM), actives largely listed as inhibitors | hit rate 1.2% among 410,000 | AID 1159524; calls by dose curve; tested in HEK293T cells; further: read-out not given here; nearly all actives have a fitted effect of over 45% in size
Hits are given with their value; n = inactive; u = inconclusive; x = no result given.

SMILES	Lassa entry inh	HCMV antiviral	Marburg entry inh	FMDV antiviral
CCCc1ccc(-c2cc(C(=O)N/N=C/c3ccc([N+](=O)[O-])o3)c3ccccc3n2)cc1	5.6µM	u	7.1µM	u
Cn1c(=O)c2c(nc(N3CCOCC3)n2Cc2ccccc2F)n(C)c1=O	n	-104	n	n
O=C(Cc1ccc(NC(=O)N2CCSc3ncccc32)cc1)NCc1ccccc1Cl	n	n	x	u
CC(C)(C)c1cc(C(=O)NNc2cccc(Cl)c2)n(Cc2ccccc2)n1	u	-73	11µM	n
COc1ccc(N2C(=O)CC(N3CCN(c4ccccc4OC)CC3)C2=O)cc1 (stereo not given)	x	n	x	n
COc1ccc(-n2cc(CNCCc3cscn3)c(-c3ccccc3Cl)n2)cc1	n	n	u	n
COc1ccc(NC(=S)N(CCCN2CCC(C)CC2)Cc2cccs2)cc1Cl	u	-90	u	n
Cc1cc(C)cc(NC(=S)N(Cc2ccc(Cl)cc2)Cc2ccc(C(=O)O)cc2)c1	n	n	n	n
CC1CC(N(C(=O)c2ccc(Cl)cc2)c2ccccc2)c2ccccc2N1C(=O)c1ccco1 (stereo not given)	20µM	n	u	u
COc1ccc(NC(=O)CCN2CCN(S(=O)(=O)c3ccc(C(C)C)cc3)CC2)cc1	n	n	n	x
CCCCCCCCSC1=CC(=O)C(OC)=C(OC)C1=O	x	-87	x	18µM
O=S(=O)(c1ccc(Cl)cc1)N1CCN(C(=S)Nc2ccc(F)c(Cl)c2)CC1	u	-62	u	n
COc1cc(/C=C/c2nc3ccccc3c(=O)n2-c2cccc(O)c2)ccc1O	1.3µM	n	u	u
CCC(=O)c1ccc(OC)c(OC)c1O	x	n	x	n
CC1(C(=O)NC2CCCC2)CCC(=O)N1CCCn1ccnc1 (stereo not given)	x	n	x	n
CCOC(=O)c1c(CSc2ccc(C)cc2)oc2ccc(O)cc12	u	n	n	22µM
CC(C)(C)C(=O)/C=c1\[nH]c(=O)/c(=C\c2ccc(C#N)cc2)s1	n	n	n	u
Cc1ccc2[nH]c(=O)c(C3=NN(C(=O)CCC(=O)O)C(c4cccs4)C3)c(-c3ccccc3)c2c1 (stereo not given)	n	n	u	n
Cc1noc(C)c1COc1ccc(C(=O)Nc2nnc(CC(C)C)s2)cc1	x	-62	x	u
Cc1ccc(/C=C/c2onc(C)c2S(=O)(=O)N2CCC(C(=O)N3CCC(N(C)C(C)C)CC3)CC2)cc1	n	-101	x	n
O=C(Nc1cccc(-c2nc3cccnc3s2)c1)c1cccc(Br)c1	n	-67	n	n
COc1ccc(CNC(=O)CN2CCSc3ccccc32)c(OC)c1	n	n	x	n
COc1ccccc1CNc1nc(NCc2cccc(OC)c2OC)c2sccc2n1	x	-82.6	x	39.8µM
CCOC(=O)c1c(C)n(C)c2ccc(O)c(CN3CCC(C)CC3)c12	u	x	11µM	n
CCSc1cc(N2CCCC2)nc(-c2cccc(C)c2)n1	u	-62	u	n
SMILES	Lassa entry inh	HCMV antiviral	Marburg entry inh	FMDV antiviral
Cc1cc(C)nc(NC(=O)c2cc(Br)ccc2Cl)n1	n	n	n	n
CC(C)(C)c1cc(C(=O)NNc2cc(C(F)(F)F)ccc2Cl)n(Cc2ccccc2)n1	u	-90	u	u
CC1(Oc2cnc(Cl)c3ccccc23)CCN(Cc2ccc(OC(F)(F)F)cc2)C1 (stereo not given)	x	n	x	n
COc1ccc(Nc2ncnc3onc(-c4ccc(Cl)cc4)c23)cc1Cl	12.6µM	n	7.08µM	u
CCOC(=O)c1cnc(-n2nc(C)cc2C)nc1Oc1ccc(C#N)cc1	n	n	n	n
O=C(CNc1cccc(S(=O)(=O)N2CCCCC2)c1)Nc1ccc(C(F)(F)F)cc1	x	-79.0	x	u
Cc1cc(C)cc(OCc2nc3ncc(Br)cc3[nH]2)c1	u	-63	u	n
Cc1cccc(NC(=O)c2ccc([N+](=O)[O-])s2)c1C	n	-66	n	n
CN(C(=O)COc1ccc(Cl)cc1Cl)c1nnc(C23CC4CC(CC(C4)C2)C3)s1	n	n	n	n
COc1cccc(/C=C/c2nc(S(=O)(=O)c3ccccc3)c(N3CCC(C(N)=O)CC3)o2)c1	x	n	x	n
Cc1ccc([N+](=O)[O-])cc1NC(=O)Nc1cccc(F)c1	x	-97	x	28µM
COc1ccc(Nc2ccnc3ccccc23)cc1	n	u	u	n
Cc1cc(/C=C2\SC(=S)N(Cc3ccco3)C2=O)c(C)n1-c1ccccc1	u	-67	u	n
CCc1nc2c(OCc3ccccc3)cccn2c1N(C)C(=O)COc1ccccc1	x	n	x	n
COc1ccc(/C=N/N2CCN(c3ccccc3OC)CC2)cc1Br	x	n	x	n
COCCNCc1ccc(C(C)C)cc1	x	n	x	n

Screening results: PubChem BioAssay, National Center for Advancing Translational Sciences (NCATS)
